Screens deposited in PubChem BioAssay by several laboratories.
MITF TRPM1 inh – reduces MITF-dependent TRPM1 promoter luciferase signal | AID 488899 | inhibition, % at 12.5 µM | SK-MEL-5 TRPM1 promoter luciferase, 24 h | 330,000 tested, 0.83% active;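 active = mean inhibition across replicates of 60% or more, whatever share of single replicates reaches that level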
EBV LMP1 NFkB – inhibitors of Epstein-Barr LMP1-induced NF-kappaB reporter; LMP1-induced NF-kappaB luciferase reporter cells, luminescence; inhibition, % at 12.5 µM; 350,000 tested, 0.69% active; in the data active = inhibition above about 41%;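 note: 0% = neutral control wells and 100% = reference inhibitor control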
697 NFkB inh – lowers PMA/ionomycin-induced NF-kB signal in 697 B cells. 330,000 tested, 0.33% active. AID 435022. 697 B-cell NF-kB luciferase reporter, 16 h. inhibition, % at 4 µM; in the data active = inhibition above about 35%
Shn3 inh set2 – inhibitors of Schnurri-3 3'UTR reporter in osteoblasts; 360,000 tested, 0.52% active; AID 588674; inhibition, % at 12.5 µM; Clone20 osteoblast Shn3 3'UTR firefly luciferase, 24 h;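 active = mean inhibition of at least 75% with every replicate also reaching 75%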;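 note: 0% = median of neutral control wells and 100% = pilot-screen positive control compound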
Gli-Sufu antag – blocks Gli-Sufu signaling in a luciferase reporter; 340,000 tested, 0.74% active; Sufu-KO-LIGHT fibroblasts, Gli luciferase reporter luminescence; inhibition, % at 5 µM;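 active = inhibition above about 55%, limit read from the data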;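 note: 0% = DMSO-treated cells and 100% = wells with medium but no cells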
Jurkat NFkB inh – lowers PMA/ionomycin-induced NF-kB signal in Jurkat cells | PMA/ionomycin-induced NF-kB luciferase reporter, luminescence | 330,000 tested, 0.53% active | inhibition, % at 4 µM | AID 435003; in the data active = inhibition above about 50%
697 NFkB conf – inhibitors of the PMA/ionomycin-induced NF-kB reporter in 697 B cells, retest; shares compounds with 697 NFkB inh; 697 B-cell NF-kB luciferase, 16 h; inhibition, % at 4 µM; 2,000 tested, 35% active; in the data active = inhibition mostly above about 28%, no sharp cut-off; inactive = mostly below about 22%
Numbers without * were called inactive; i = inactive; . = no result given. Hits are enriched below; roughly 2.3% of the tested compounds scored in any of these assays.

SMILES	MITF TRPM1 inh	EBV LMP1 NFkB	697 NFkB inh	Shn3 inh set2	Gli-Sufu antag	Jurkat NFkB inh	697 NFkB conf
N=c1ccn(Cc2c(Cl)cccc2Cl)cc1	31	11	47*	6	5	42	57*
Cc1ccc(NC(=O)c2sc3ccccc3c2Cl)nc1	16	32	-311	21	-64	-56	-275
Cc1ccc(-c2nc(C(=O)NCC3CCCO3)cc3c2[nH]c2ccccc23)cc1 (stereo not drawn)	21	27	39*	44	16	8	36*
CCOC(=O)c1nn(-c2ccccc2)cc1O	-42	5	6	-54	0	-7	.
COc1ccc(C2CC(=O)c3c(C)nc(N4CCN(Cc5ccccc5)CC4)nc3C2)cc1OC (stereo not drawn)	41	14	-47	43	18	-10	.
CCCCCCn1c(-c2ccco2)nc2oc3cc(OC)ccc3c(=O)c2c1=O	9	-2	42*	-15	22	7	35*
Cc1ccc(-n2nc3ccc(N)cc3n2)cc1	7	-12	-80	18	-43	-106	.
CC(=O)C[C@H](O)CC(=O)[C@H]1OC(=O)[C@@H](C)C/C=C\Cc2ccccc21	3	-1	13	-18	-5	8	.
O=C(/C=C/c1cccs1)NCc1ccccc1	-36	-5	-88	-27	-9	-82	.
CCc1nnc(NC(=O)c2ccc3ccccc3n2)s1	-14	-26	-118	-51	-74	-81	.
COc1ccc(C(=O)Nc2nnc(Cc3cccs3)s2)cc1OC	3	3	36*	37	-8	12	37*
Cc1cccc(Nc2ncnc3ccc(Br)cc23)c1	-17	5	-7	16	-10	0	.
COc1ccc(OC)c(S(=O)(=O)Nc2ccc(-c3ccc4nncn4n3)cc2)c1	20	17	35*	50	-12	15	29
CCC1=Nc2cc(C(=O)NCCN3CCOCC3)ccc2Sc2ccccc21	4	-8	3	-6	23	12	.
O=[N+]([O-])c1ccccc1COc1ccc(Cl)c2cccnc12	-4	-23	-306	-23	-80	-76	-312
Cc1cc(NC(=O)c2cc(C)on2)no1	2	-1	-10	-7	-3	8	.
Cc1ccc(SCc2cc(=O)[nH]c(Nc3nc(C)c4ccc(C)cc4n3)n2)cc1	-14	18	-6	2	1	-7	.
Cc1ccc(C(=O)N2CCCC(c3ccc(Cl)cc3)=N2)cc1	-17	0	42*	4	7	-2	39*
CC(C)Cn1nc(-c2ccccc2)c2ccccc2c1=O	7	3	-4	0	11	10	.
Cn1c(SCc2nc3ccccc3c(=O)[nH]2)nnc1-c1ccco1	13	-3	-1	-7	0	-11	.
O=C(CCl)N1CCN(S(=O)(=O)c2ccc3c(c2)CCC3)CC1	66*	-6	38*	-4	6	4	38*
Cc1cccc(NC(=O)c2cc3n(n2)C(C(F)(F)F)CC(c2ccc4c(c2)OCO4)N3)c1 (stereo not drawn)	2	-18	36*	-17	-1	17	3
Cc1nc2cc(-c3ccccc3)nn2c(C)c1CCC(=O)NC(C)c1ccc2c(c1)OCCO2 (stereo not drawn)	19	-15	35*	26	17	2	23
c1ccc(-c2noc(-c3ccno3)n2)nc1	-12	4	4	-8	0	13	.
N=c1ccn(Cc2ccccc2Cl)cc1	26	-3	46*	-25	25	41	48*
SMILES	MITF TRPM1 inh	EBV LMP1 NFkB	697 NFkB inh	Shn3 inh set2	Gli-Sufu antag	Jurkat NFkB inh	697 NFkB conf
C=CCn1c(C)cc(C(=O)CSc2nc3ccccc3[nH]2)c1C	-1	24	-275	51	-13	-108	-81
COc1ccc(CCn2c(NN)nc3c2c(=O)[nH]c(=O)n3C)cc1	7	6	-1	.	1	24	.
COc1cc(C2NC(=O)NC(C)=C2C(=O)OC(C)(C)C)ccc1OCC(=O)O (stereo not drawn)	11	-22	40*	0	4	1	10
Cn1c(=O)n(C)c2cc(NC(=O)CSc3nnc(-c4ccccc4O)n3-c3ccccc3)ccc21	-4	-1	36*	22	14	7	41*
c1ccc(-c2cn3c4c(sc3n2)CCCC4)cc1	-4	50*	-336	9	-95	-8	-383
CCOc1ccccc1CN1CCN(Cc2[nH]c3ccccc3c2C)CC1CCO (stereo not drawn)	6	2	11	5	15	10	.
O=C(Nc1ccc2ccccc2c1)C(c1ccccc1)C1CCCC1 (stereo not drawn)	1	13	-258	-10	14	-9	-220
O=C(c1cc(N2C(=O)C3C4CCC(C4)C3C2=O)ccc1Cl)N1CCN(c2ccccc2)CC1 (stereo not drawn)	3	4	1	18	6	1	.
CC(C)CNC(=S)NNC(=O)c1ccc2c(c1)OCO2	9	-4	-36	-11	-10	-9	.
Cc1ccc(C)c(CN2C(=O)c3ccccc3S(=O)c3ccc(C(=O)N4CCN(c5ccccn5)CC4)cc32)c1 (stereo not drawn)	10	31	i	22	16	-37	i
O=C(N/C(=C/c1cccnc1)C(=O)N1CCOCC1)c1ccccc1	22	-4	0	15	-1	11	.
CCn1c(SCC(=O)NNC(=O)c2ccccc2)nnc1-c1ccncc1	9	-5	42*	0	2	6	-2
COc1ccc(/C=C2/SC(=S)N(CCCC(=O)Nc3ccc(O)cc3)C2=O)cc1	21	6	71*	7	57*	-16	79*
O=C(c1cccs1)N(Cc1nc2sc3c(c2c(=O)[nH]1)CCCC3)C1CCCC1	7	-12	-324	5	-1	-15	-300
Cc1cc(NC(=O)c2ccccc2)nc2c1c(=O)oc1ccccc12	0	8	35*	0	2	-6	10
Cc1ccc(S(=O)(=O)N(C)CC(=O)Nc2cccnc2)cc1	7	0	19	3	32	25	.
CCOc1ccc(/C=C2\CCC(C3CCCC3)C2=O)cc1OC (stereo not drawn)	-40	-15	-32	16	2	-30	.
CCN(CC(N)=O)S(=O)(=O)c1ccc(F)cc1	-6	-3	42*	0	-5	-1	-7
Cc1ccc(N/C=C2\CCCCC2=O)c(C)c1	16	4	16	8	-22	17	.
O=c1c2ccccc2oc2cc(C#CC3(O)CCCCC3)ccc12	49	11	-160	42	36	-85	.
CNS(=O)(=O)c1cccc(C(=O)OCC(=O)N2c3ccccc3CC2C)c1 (stereo not drawn)	-16	-14	36*	-15	3	1	-7
